This note sets out measurements from PubChem BioAssay (Tox21).

Experiment [1] is described as follows: qHTS assay to identify aromatase inhibitors - cell viability counter screen (AID 743084).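 Also: cells stimulated with testosterone during compound exposure; nearly all actives have a fitted effect of over 55% in size.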 Also: potency is read from the fitted curve at half-maximal effect.
Experiment [2] can be described thus: qHTS assay to identify small molecule that activate the aryl hydrocarbon receptor (AhR) signaling pathway - cell viability counter screen (AID 743086). Also: nearly all actives have a fitted effect of over 45% in size. Also: potency is read from the fitted curve at half-maximal effect. Put shortly: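 Cytotoxicity counter screen: CellTiter-Fluor signal (30 min, 37 C) in 4000 HepG2 cells/well carrying the DRE-luciferase reporter, following 24 h compound exposure at 37 C.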
Experiment [3] concerns the target Peroxisome proliferator-activated receptor gamma (Homo sapiens) (UniProt P37231). Nature of the experiment: qHTS assay to identify small molecule agonists of the peroxisome proliferator-activated receptor gamma (PPARg) signaling pathway (AID 743094; active = well fitted activation curve with a large enough effect in the signal ratio in the repeat runs, not every such curve was filed as active; the % refers to the signal ratio; also: potency is read from the fitted curve at half-maximal effect). Put shortly:
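Cells from the PPARg UAS-bla HEK293H line are plated and incubated 5 h at 37C. Compounds in DMSO are pinned in and left 17 h at 37C. LiveBLAzer B/G substrate is then added for 1 h at room temperature before fluorescence is measured.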

For experiment [4] the target is unchanged. Nature of the experiment: qHTS assay to identify small molecule antagonists of the peroxisome proliferator-activated receptor gamma (PPARg) signaling pathway (AID 743191; calls by dose curve; also: nearly all actives have a fitted effect of over 30% in size; also: potency is read from the fitted curve at half-maximal effect). Put shortly: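 Beta-lactamase reporter under UAS control in HEK293H PPARg-bla cells; compound treatment 17 h at 37C. Read-out: fluorescence intensity after 1 h room-temperature incubation with LiveBLAzer B/G FRET substrate.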

The nature of experiment [5]: qHTS assay for small molecule agonists of the antioxidant response element (ARE) signaling pathway - cell viability counter screen (AID 743203; calls by dose curve; also: nearly all actives have a fitted effect of over 55% in size; also: potency is read from the fitted curve at half-maximal effect). Put shortly: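 Cytotoxicity was tested in parallel with the ARE reporter screen. ARE-bla HepG2 cells were exposed to compounds for 16 hrs, and viability was taken from CellTiter-Glo luminescence.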
A short description of experiment [6]: qHTS assay for small molecule activators of the heat shock response signaling pathway - cell viability counter screen (AID 743209). Also: nearly all actives have a fitted effect of over 50% in size. Also: potency is read from the fitted curve at half-maximal effect. Put shortly: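 Cytotoxicity counter screen run in parallel with the HSE beta-lactamase reporter, using the same wells. HeLa HSE-bla cells received compound for 5 h at 37 C; ATP-based CellTiter-Glo luminescence was measured after 30 min at room temperature.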

Experiment [7] is described as follows: qHTS assay for small molecule agonists of the antioxidant response element (ARE) signaling pathway (AID 743202; active = well fitted activation curve with a large enough effect in the signal ratio in the repeat runs, not every such curve was filed as active; the % refers to the signal ratio; also: potency is read from the fitted curve at half-maximal effect). Put shortly: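 Beta-lactamase reporter activity, read as fluorescence intensity, reflects ARE/Nrf2 pathway induction in HepG2 cells after 16 h compound exposure at 37 C; substrate loading was 2 h at room temperature.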
Experiment [8] in a line: qHTS assay for small molecule activators of the heat shock response signaling pathway (AID 743210; active = well fitted activation curve with a large enough effect in the signal ratio in the repeat runs, with a control signal flat, not every such curve was filed as active; the % refers to the signal ratio;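 also: HeLa cells with beta-lactamase reporter driven by heat shock elements; series mostly up to about 63 µM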). Put shortly: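 Fluorescence from a cleaved B/G FRET substrate (2.5 h, room temp) reports HSE-driven beta-lactamase in HeLa cells treated 5 h at 37 C with DMSO-dissolved compounds.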
For experiment [9], the target named is Aryl hydrocarbon receptor (Homo sapiens) (UniProt P35869). Nature of the experiment: qHTS assay to identify small molecule that activate the aryl hydrocarbon receptor (AhR) signaling pathway (AID 743085). Also: nearly all actives have a fitted effect of over 15% in size. Also: potency is read from the fitted curve at half-maximal effect.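 As to activation: HG2L7.5c1 human HepG2 liver cells with stably integrated DRE-driven firefly reporter; series mostly up to about 70 µM.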 Put shortly: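 Stably transfected human liver carcinoma cells (HG2L7.5c1; 20 DRE-firefly luciferase) were incubated 5 h, dosed, and kept 24 h at 37C. Agonism was scored from increased luciferase luminescence.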

The nature of experiment [10]: qHTS assay to identify small molecule antagonists of the peroxisome proliferator-activated receptor gamma (PPARg) signaling pathway - cell viability counter screen (AID 743194). Also: nearly all actives have a fitted effect of over 55% in size. Also: potency is read from the fitted curve at half-maximal effect. Conditions: Potency: co-treated with 50 nM rosiglitazone unless noted. Put shortly: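 Viability was measured as CellTiter-Glo luminescence in GeneBLAzer PPARg UAS-bla HEK293H cells. These cells had been exposed 17 h at 37 C to compounds together with rosiglitazone at 50 nM final, with the beta-lactamase readout taken in the same wells.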

Molecules are shown by their SMILES. Several values for one entry are separate records, joined by “and”; a condition that tells them apart may be missing. Equal values may be shown once. Results filed as inconclusive are left out. The source holds several records for some structures; these can differ, active in one and inactive in another. Activity calls are given as the source filed them. Unless noted, calls follow the shape of the dose curve; as a rule, active = well fitted curve in the direction sought with a large enough effect in the repeat runs; inconclusive = weak or mixed curves; inactive = no such curve, though single readings can be large; an effect the other way counts as inactive or inconclusive.
% is scaled to controls: 0 for no effect and ±100 for the full control effect.

Sequence of Aryl hydrocarbon receptor (Homo sapiens) (P35869 whole entry, looked up): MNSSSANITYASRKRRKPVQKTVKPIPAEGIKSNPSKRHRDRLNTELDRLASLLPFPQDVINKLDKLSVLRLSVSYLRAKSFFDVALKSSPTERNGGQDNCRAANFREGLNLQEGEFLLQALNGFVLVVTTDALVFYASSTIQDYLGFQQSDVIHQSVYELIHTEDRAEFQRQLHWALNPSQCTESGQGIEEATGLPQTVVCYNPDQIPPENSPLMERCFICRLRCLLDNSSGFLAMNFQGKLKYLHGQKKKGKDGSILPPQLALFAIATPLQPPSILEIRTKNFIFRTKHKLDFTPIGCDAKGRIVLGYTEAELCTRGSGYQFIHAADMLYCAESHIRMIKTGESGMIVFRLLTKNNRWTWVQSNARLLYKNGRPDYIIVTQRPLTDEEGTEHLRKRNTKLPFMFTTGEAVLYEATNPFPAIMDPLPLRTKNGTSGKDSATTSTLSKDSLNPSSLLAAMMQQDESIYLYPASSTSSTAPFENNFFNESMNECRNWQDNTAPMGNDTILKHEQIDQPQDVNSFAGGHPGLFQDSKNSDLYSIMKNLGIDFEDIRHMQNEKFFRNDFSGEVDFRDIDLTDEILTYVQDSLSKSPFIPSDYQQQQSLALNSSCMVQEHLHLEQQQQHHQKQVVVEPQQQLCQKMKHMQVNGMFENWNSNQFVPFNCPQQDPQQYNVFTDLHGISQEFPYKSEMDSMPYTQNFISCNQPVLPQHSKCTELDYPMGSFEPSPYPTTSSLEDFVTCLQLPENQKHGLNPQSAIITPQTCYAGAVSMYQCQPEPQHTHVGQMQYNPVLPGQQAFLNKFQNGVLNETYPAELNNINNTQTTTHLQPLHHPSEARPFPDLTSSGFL
Sequence of Peroxisome proliferator-activated receptor gamma (Homo sapiens) (P37231 whole entry, looked up): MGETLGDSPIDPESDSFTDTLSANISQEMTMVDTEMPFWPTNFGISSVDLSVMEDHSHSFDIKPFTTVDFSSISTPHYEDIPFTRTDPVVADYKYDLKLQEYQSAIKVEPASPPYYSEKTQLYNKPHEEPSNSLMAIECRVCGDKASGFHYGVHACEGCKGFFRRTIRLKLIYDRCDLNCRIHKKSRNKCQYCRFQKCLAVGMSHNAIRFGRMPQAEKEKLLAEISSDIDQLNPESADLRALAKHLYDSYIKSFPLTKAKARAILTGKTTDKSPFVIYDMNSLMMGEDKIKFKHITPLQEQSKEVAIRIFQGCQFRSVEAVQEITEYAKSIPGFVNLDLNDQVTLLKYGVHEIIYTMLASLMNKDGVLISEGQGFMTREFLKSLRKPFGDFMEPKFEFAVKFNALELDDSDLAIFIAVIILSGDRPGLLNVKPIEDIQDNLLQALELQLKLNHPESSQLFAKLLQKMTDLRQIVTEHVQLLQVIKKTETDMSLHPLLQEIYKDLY

For the molecule `Cc1cc(C(F)(C(F)(F)F)C(F)(F)F)ccc1NC(=O)c1cccc(I)c1C(=O)NC(C)(C)CS(C)(=O)=O`, the Potency entry in experiment [1], in [2], in [3], in experiment [4], in experiment [5] and in experiment [6] was “inactive” in each case.

As to `Clc1ccc(CCC(Cn2ccnc2)Sc2c(Cl)cccc2Cl)cc1` (stereo not drawn), the Potency result in experiment [1] and in [2] was “inactive” each time.

As for `COc1ccc(OC)c(CC(C)N)c1` (stereo not drawn), the Potency entry in experiment [1], in experiment [2], in experiment [3], in [4], in experiment [7] and in experiment [5] was “inactive” in each case. Also, the Potency entry in experiment [6] and in [8] was “inactive” in each case.

With `Clc1ccc(CO/N=C(\Cn2ccnc2)c2ccc(Cl)cc2Cl)c(Cl)c1`, the Potency result in [1], in experiment [2] and in experiment [3] was “inactive” each time. In experiment [6], the Potency was 23.7 µM (active).

For `CC(C)C1CCC(Cc2ccc(Cl)cc2)C1(O)Cn1cncn1` (stereo not drawn), the Potency in [1] was 24.1 µM (active); in experiment [7] it was 15.2 µM (active). Further, the Potency result in experiment [9] and in experiment [6] was “inactive” in each case.

Take `Clc1ccc(COC(Cn2ccnc2)c2ccc(Cl)cc2Cl)cc1` (stereo not drawn): the Potency in experiment [1] is 33.5 µM (active) and 45.3 µM (active) and 60.9 µM (active); in experiment [2], 15.3 µM (active); in experiment [6], 36.3 µM (active) and 12.3 µM (active). The Potency entry in experiment [3] was “inactive”.

Consider `CCC(C)c1cc([N+](=O)[O-])cc([N+](=O)[O-])c1OC(=O)C=C(C)C` (stereo not drawn), for which the Potency in [1] is 24.3 µM (active); in experiment [10], 54.9 µM (active); in experiment [5] it was 27.3 µM (active). For the same molecule, the Potency entry in experiment [9] and in [6] was “inactive” throughout.

`CN(C)CCc1c[nH]c2cccc(O)c12`: the Potency entry in [1], in experiment [2], in experiment [3], in [4], in experiment [5] and in experiment [6] was “inactive” throughout.

Turning to `CC1CCC(C(C)C)C(OC(=O)c2ccccc2N)C1` (stereo not drawn), in experiment [1], the Potency entry was “inactive and 47.9 µM (active)”. Moreover, the Potency result in experiment [2] and in experiment [3] was “inactive” throughout.

For `CCCCCCCCCCCCCCCC[n+]1ccccc1`, the Potency is 32 µM (active) and 54.5 µM (active) and 60.3 µM (active) in experiment [1]; 26.6 µM (active) [middle of 4 runs] in experiment [10]; 26.9 µM (active) [middle of 4 runs] in [5]; 28.8 µM (active) and 24.5 µM (active) and 48.3 µM (active) in [6]. Further, the Potency result in experiment [9] was “inactive”.

Take `Clc1ccc(-c2ccc(Cl)c(Cl)c2Cl)c(Cl)c1Cl`: the Potency entry in experiment [1], in experiment [2], in experiment [3], in experiment [4] and in experiment [6] was “inactive” each time.

On to `CCCCCCCCc1ccc(O)cc1`, for which the Potency is 21.8 µM (active) in experiment [1] and 42.3 µM (active) in experiment [6]. Moreover, the Potency entry in [9] and in [2] was “inactive” in each case.

Regarding `[Cl][Sb]([Cl])[Cl]`, the Potency result in experiment [1], in experiment [2], in experiment [3], in experiment [5] and in [6] was “inactive” throughout. The Potency in [7] was 5.45 µM (active).

`N#CSCSC#N`: the Potency was 12.5 µM (active) and 17.1 µM (active) in [1]; 19.9 µM (active) and 12.2 µM (active) in experiment [6]. Also, the Potency entry in experiment [9] and in experiment [2] was “inactive” each time.

In the case of `CC(=O)[O-].[Tl+]`, the Potency result in experiment [1], in [9], in experiment [2] and in [6] was “inactive” each time.

`C1CCC2CCCCC2C1` (stereo not drawn): the Potency entry in experiment [1], in [2], in experiment [3], in experiment [10], in experiment [5] and in [6] was “inactive” in each case. In addition, the Potency entry in experiment [8] was “inactive”.

Take `N#CCCC(Br)(C#N)CBr` (stereo not drawn): the Potency is 27.3 µM (active) in [1] and 49 µM (active) in experiment [6]. Further, the Potency result in experiment [9] and in experiment [2] was “inactive” throughout.

As to `C[C@@H]1O[C@@H](O[C@H]2C[C@@H](O)[C@]3(CO)[C@H]4[C@H](O)C[C@]5(C)[C@@H](C6=CC(=O)OC6)CC[C@]5(O)[C@@H]4CC[C@]3(O)C2)[C@H](O)[C@H](O)[C@H]1O`, the Potency entry in experiment [1], in experiment [9], in experiment [2] and in [8] was “inactive” throughout. Further, the Potency is 6.5 nM (active) and 133 nM (active) in [5]; 20.8 nM (active) and 266 nM (active) in [6].

Consider `CC(C)(C)C(O)/C(=C\c1ccc(Cl)cc1Cl)n1cncn1` (stereo not drawn), for which the Potency in experiment [1] is 74 µM (active); in [4] it was 52.8 µM (active); in [5], 74 µM (active). Moreover, the Potency result in [9] and in experiment [6] was “inactive” each time.

Take `CCCN(CC)CC1COC2(CCC(C(C)(C)C)CC2)O1` (stereo not drawn): the Potency entry in experiment [1], in [9], in experiment [2], in experiment [5], in experiment [6] and in experiment [8] was “inactive” in each case.

For `C=CC(=O)OCCCCOC(=O)C=C`, the Potency was 48.6 µM (active) in experiment [1], 9.77 µM (active) in experiment [3], 27.3 µM (active) in experiment [7] and 5.49 µM (active) in experiment [6]. Also, the Potency entry in experiment [2] was “inactive”.

In the case of `O=C(CCl)C(Cl)Cl`, the results for the Potency in experiment [1] and in experiment [5] were 8.71 µM (active) and 61.7 µM (active), respectively. In addition, in [9], the Potency result was “inactive”.

`FC(Cl)(Cl)Cl`: the Potency entry in experiment [1], in experiment [2], in [4], in [10], in experiment [7] and in experiment [5] was “inactive” in each case. For the same molecule, the Potency entry in [6] and in experiment [8] was “inactive” each time.

Regarding `O=c1oc2ccccc2c(O)c1Cc1c(O)c2ccccc2oc1=O`, the Potency result in [1], in experiment [9] and in experiment [6] was “inactive” throughout. Besides, in [7], the Potency was 7.5 µM (active).

With `BrC(Br)C(Br)(Br)Br`, the Potency in experiment [1] and in experiment [5] was 54.8 µM (active) in each case. Moreover, the Potency result in [2], in experiment [3] and in experiment [6] was “inactive” throughout.

With `Cc1cc(N=Nc2ccccc2C)ccc1N`, the Potency is 24.3 µM (active) in [1]; 7.7 µM (active) and 4.33 µM (active) in experiment [9]; 5.45 µM (active) and 2.73 µM (active) in experiment [2]. The Potency entry in experiment [6] is “inactive”.

For the molecule `CC[C@H](C)[C@H]1O[C@]2(C=C[C@@H]1C)C[C@@H]1C[C@@H](C/C=C(\C)[C@@H](O[C@H]3C[C@H](OC)[C@@H](O[C@H]4C[C@H](OC)[C@@H](O)[C@H](C)O4)[C@H](C)O3)[C@@H](C)/C=C/C=C3\CO[C@@H]4[C@H](O)C(C)=C[C@@H](C(=O)O1)[C@]34O)O2`, the Potency entry in experiment [1] was “inactive and 18.1 µM (active)”; in [2], “inactive and 11.4 µM (active)”; in [5], 11.4 µM (active); in experiment [6] it was 12.9 µM (active). For the same molecule, the Potency entry in experiment [9] and in [8] was “inactive” each time.
